Several values for one entry are separate records, joined by “and”; a condition that tells them apart may be missing. Identical values can stand only once. Out of some 5,500 compounds screened, about 2,000 (36%) were called active. Inconclusive results (about 18%) are left out. Rule as the data show it: active = normalized growth mostly below about 0.91 (no sharp cut-off); inconclusive = no clear call, values can overlap the other calls; inactive = mostly above about 0.92. The list shows a part of the results.
Assay: chemical genetic growth profiling, strain panel (AID 1159580);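 also: tested at 20 µM; growth read once vehicle control cultures reached saturation at 30 °C; 1 = growth at the plate median or of vehicle wells; lower values mean less growth of the strain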
Conditions: S. cerevisiae deletion strains, growth OD

Measured: normalized growth

CC[C@@H](C(=O)[C@@H](C)[C@@H](O)[C@H](C)[C@@H]1O[C@@H]([C@@H](CC)C(=O)O)CC[C@@H]1C)[C@H]1OC2(C=C[C@@H](O)[C@]3(CC[C@@](C)([C@H]4CC[C@](O)(CC)[C@H](C)O4)O3)O2)[C@H](C)C[C@@H]1C (some centres undefined)
0.934 (inactive) and 0.145 (active): locus YHR030C, strain SLT2, stronger effect = lower value
active: locus YAL021C, strain ccr4, stronger effect = lower value 0.721 | locus YAL026C, strain drs2, stronger effect = lower value 0.14 | locus YAL030W, strain snc1, stronger effect = lower value 0.906 | locus YBL061C, strain skt5, stronger effect = lower value 0.846 | locus YBR009C, strain hhf1, stronger effect = lower value 0.833 | locus YBR021W, strain FUR4, stronger effect = lower value 0.753 | locus YBR023C, strain chs3, stronger effect = lower value 0.839 | locus YBR171W, strain sec66, stronger effect = lower value 0.887 | locus YBR231C, strain swc5, stronger effect = lower value 0.789 | locus YCL011C, strain gbp2, stronger effect = lower value 0.867 | locus YCL016C, strain dcc1, stronger effect = lower value 0.85 | locus YCL069W, strain vba3, stronger effect = lower value 0.892 | locus YCR088W, strain abp1, stronger effect = lower value 0.877 | locus YDL134C, strain PPH21, stronger effect = lower value 0.871 | locus YDL192W, strain arf1, stronger effect = lower value 0.136 | locus YDR069C, strain doa4, stronger effect = lower value 0.872 | locus YDR101C, strain arx1, stronger effect = lower value 0.891 | locus YDR162C, strain NBP2, stronger effect = lower value 0.69 | locus YDR297W, strain sur2, stronger effect = lower value 0.919 | locus YDR318W, strain mcm21, stronger effect = lower value 0.825 | locus YDR388W, stronger effect = lower value 0.668 | locus YDR502C, strain sam2, stronger effect = lower value 0.847 | locus YEL003W, strain gim4, stronger effect = lower value 0.885 | locus YEL037C, strain rad23, stronger effect = lower value 0.901 | locus YFR010W, strain ubp6, stronger effect = lower value 0.84 | locus YGL078C, strain dbp3, stronger effect = lower value 0.917 | locus YGL086W, strain mad1, stronger effect = lower value 0.863 | locus YGL167C, strain pmr1, stronger effect = lower value 0.744 | locus YGL248W, strain PDE1, stronger effect = lower value 0.878 | locus YGL253W, strain hxk2, stronger effect = lower value 0.816 | locus YHR079C, strain IRE1 (second series), stronger effect = lower value 0.837 | locus YHR079C, strain IRE1, stronger effect = lower value 0.164 | locus YHR094C, strain hxt1, stronger effect = lower value 0.877 | locus YHR142W, strain chs7, stronger effect = lower value 0.836 | locus YHR200W, strain rpn10, stronger effect = lower value 0.908 | locus YIL125W, strain kgd1, stronger effect = lower value 0.785 | locus YIR030C, strain dcg1, stronger effect = lower value 0.892 | locus YJL092W, strain hpr5, stronger effect = lower value 0.903 | locus YJL095W, strain BCK1 (second series), stronger effect = lower value 0.875 | locus YJL129C, strain trk1, stronger effect = lower value 0.707 | locus YJL154C, strain vps35, stronger effect = lower value 0.821 | locus YJL164C, strain tpk1, stronger effect = lower value 0.883 | locus YJL168C, strain set2, stronger effect = lower value 0.873
inactive: locus YAL013W, strain DEP1, stronger effect = lower value 1.02 | locus YBR229C, strain ROT2, stronger effect = lower value 0.932 | locus YBR279W, strain paf1, stronger effect = lower value 0.94 | locus YCL029C, strain bik1, stronger effect = lower value 0.911 | locus YCL061C, strain MRC1, stronger effect = lower value 0.923 | locus YDL005C, strain med2, stronger effect = lower value 0.97 | locus YDL035C, strain GPR1, stronger effect = lower value 0.876 | locus YDL040C, strain nat1, stronger effect = lower value 0.944 | locus YDL074C, strain BRE1, stronger effect = lower value 0.963 | locus YDL101C, strain DUN1, stronger effect = lower value 0.943 | locus YDL185W, strain tfp1, stronger effect = lower value 0.988 | locus YDR001C, strain nth1, stronger effect = lower value 0.929 | locus YDR137W, strain rgp1, stronger effect = lower value 0.974 | locus YDR159W, strain sac3, stronger effect = lower value 0.941 | locus YDR195W, strain ref2 1.01 | locus YDR334W, strain swr1, stronger effect = lower value 0.98 | locus YDR335W, strain msn5, stronger effect = lower value 0.927 | locus YDR392W, strain spt3, stronger effect = lower value 1.09 | locus YEL061C, strain CIN8 (second series), stronger effect = lower value 0.948 | locus YEL061C, strain CIN8, stronger effect = lower value 0.982 | locus YER015W, strain faa2, stronger effect = lower value 0.979 | locus YER016W, strain bim1, stronger effect = lower value 0.95 | locus YER110C, stronger effect = lower value 1.01 | locus YER111C, strain swi4, stronger effect = lower value 0.96 | locus YER155C, strain BEM2 (second series), stronger effect = lower value 1.03 | locus YER155C, strain BEM2, stronger effect = lower value 1.03 | locus YER167W, strain BCK2, stronger effect = lower value 0.914 | locus YGL173C, strain kem1, stronger effect = lower value 0.917 | locus YGL227W, strain vid30, stronger effect = lower value 0.943 | locus YGL240W, strain doc1, stronger effect = lower value 1 | locus YGR078C, strain PAC10, stronger effect = lower value 0.986 | locus YGR135W, strain pre9, stronger effect = lower value 0.932 | locus YGR252W, strain gcn5, stronger effect = lower value 0.923 | locus YHR013C, strain ard1, stronger effect = lower value 1.07 | locus YHR027C, strain rpn1, stronger effect = lower value 0.958 | locus YHR129C, strain ARP1, stronger effect = lower value 0.932 | locus YIL066C, strain RNR3, stronger effect = lower value 0.934 | locus YIL073C, strain SPO22, stronger effect = lower value 0.88 | locus YJL115W, strain asf1, stronger effect = lower value 0.985 | locus YJL134W, strain LCB3, stronger effect = lower value 0.949 | locus YJL166W, strain qcr8, stronger effect = lower value 0.926 | locus YJL187C, strain SWE1 (second series), stronger effect = lower value 0.916 | locus YJL187C, strain SWE1, stronger effect = lower value 0.935 | locus YJR043C, strain POL32, stronger effect = lower value 0.968
0.819 (inactive) and 0.137 (active): locus YJL095W, strain BCK1, stronger effect = lower value

Reference: PubChem BioAssay AID1159580 (chemical genetic matrix, 2015)
